In the library only some 9.4% were active in any assay of this set; here they are far more common.
NPC1 promoter act: activates the NPC1 promoter | Huh7 NPC1 promoter luciferase reporter, 24 h | Potency, µM (titrated, usually from 9.22 µM), hits mostly activators | actives 2.4% (n = 320,000) | AID 485313; note: nearly all actives have a fitted effect of over 60% in size
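NPC1 promoter–luciferase Huh7 cells; 24 h compound; luminescence.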
ELG1 genotox: induces genotoxicity in HEK293T cells with luciferase-tagged ELG1. Potency, µM (series often up to 46 µM), usual class: activators. HEK293T ELG1-luciferase reporter, luminescence, 16 h. actives 1.3% (n = 330,000); note: nearly all actives have a fitted effect of over 60% in size
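DMSO vehicle served as control against compound-treated ELG1-luciferase HEK293T cells; exposure lasted 16 hr at 37 °C and 5% CO2, followed by ONE-Glo luminescence detection after 30 min.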
FLuc counter: counter-screen for miR-21 project: firefly luciferase inhibitors or activators | Potency, µM (top dose mostly 57.5 µM), most hits filed as inhibitors | P08659 | actives 6.9% (n = 360,000) | purified FLuc, Km substrates, luminescence inhibition | AID 588342; note: nearly all actives have a fitted effect of over 55% in size
Target sequence (P08659 whole entry, looked up): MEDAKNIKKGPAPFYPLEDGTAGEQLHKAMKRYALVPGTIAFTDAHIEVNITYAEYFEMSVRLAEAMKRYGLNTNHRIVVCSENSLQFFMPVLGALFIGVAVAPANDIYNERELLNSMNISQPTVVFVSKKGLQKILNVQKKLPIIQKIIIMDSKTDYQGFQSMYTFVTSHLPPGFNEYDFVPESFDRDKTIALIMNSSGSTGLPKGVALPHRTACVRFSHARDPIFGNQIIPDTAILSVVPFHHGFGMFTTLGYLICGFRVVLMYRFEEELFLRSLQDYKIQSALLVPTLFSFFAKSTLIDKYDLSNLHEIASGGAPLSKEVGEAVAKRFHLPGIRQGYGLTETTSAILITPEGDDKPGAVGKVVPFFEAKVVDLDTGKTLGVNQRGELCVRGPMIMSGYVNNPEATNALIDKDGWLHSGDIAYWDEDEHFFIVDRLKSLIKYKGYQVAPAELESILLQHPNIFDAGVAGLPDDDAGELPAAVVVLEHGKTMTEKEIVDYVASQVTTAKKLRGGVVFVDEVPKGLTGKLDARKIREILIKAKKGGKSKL
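Purified P. pyralis luciferase (10nM final) with 10uM D-luciferin and 10uM ATP (Km levels) in 50mM Tris acetate pH 7.5, 10mM Mg acetate, 0.01% Tween-20, 0.05% BSA; qHTS 6-point titration, ~60 µM downward; luminescence read.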
Rab9 promoter act: Rab9 promoter activation. AID 485297. Huh7 Rab9 promoter-luciferase reporter, luminescence, 24 h. Potency, µM (doses to about 9.22 µM), most hits filed as activators. actives 2.8% (n = 320,000); note: nearly all actives have a fitted effect of over 60% in size
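Rab9 promoter-driven luciferase in stably transfected Huh7 cells; 1500 cells/well rested 2 h, exposed to compound in DMSO for 24 h at 37 °C, 5% CO2. Luminescence read 10 min after adding luciferase reagent at ambient temperature.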
ELG1 repair inh: blocks ELG1-dependent DNA repair in HEK293T cells. HEK293T ELG1-luciferase reporter, luminescence, 16 h; DNA damage induced by 5-fluorouridine. Potency, µM (highest dose often 46.1 µM), usual class: inhibitors. actives 2.3% (n = 330,000); note: nearly all actives have a fitted effect of over 55% in size
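Cells (2,000 per well) received 5-fluorouridine plus test compound or DMSO and were incubated 16 hr at 37 °C, 5% CO2. Luciferase activity was read by luminescence 30 min after ONE-Glo addition; signal suppression marked inhibition of damage-induced ELG1 function.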
SMN2 splice enh: increases expression of the SMN2 splice variant; HEK293 SMN2-luciferase splicing reporter, luminescence, 30-36 h; Potency, µM (doses to about 46.1 µM), actives largely listed as activators; actives 2.8% (n = 210,000); AID 1458; note: nearly all actives have a fitted effect of over 55% in size
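HEK293 cells carry an SMN2 […]–luciferase reporter in which exon 7 inclusion puts luciferase in frame. Cells were plated 10-12 h before compound addition, then incubated 30-36 h at 37C. ONE-Glo luminescence was read; sodium butyrate at 4.5 mM final served as control.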
A number is an active result; n = inactive; u = inconclusive; x = no result given; [ ] = remark or other dose. Calls come from the whole dose curve; as a rule, active = well fitted curve in the direction sought with a large enough effect; inconclusive = small, poorly fitted or top-dose-only effect, or another doubt; inactive = no such curve, though single readings can be large; an effect the other way counts as inactive or inconclusive.

SMILES	NPC1 promoter act	ELG1 genotox	FLuc counter	Rab9 promoter act	ELG1 repair inh	SMN2 splice enh
O=C(O)c1cc(-c2ccccc2)c(N2CCOCC2)s1	n	n	n	n	n	n
COc1ccc(NC(=O)Nc2ccc(Br)cn2)cc1	3.55µM	n	n	2.82µM	u	u
Clc1ccc(OCCCc2nc(-c3ccncc3)no2)c(Cl)c1	n	n	n	n	n	n
OCCNc1ncnc2c1ncn2[C@@H]1O[C@@H](CO)[C@H](O)[C@@H]1O	x	x	x	x	x	n[9.22 µM]
Cc1ccc(-c2nn(-c3ccccc3)cc2/C=C/C(=O)OCC(=O)NC2CC2)o1	n	n	n	n	n	n
Cc1cc(-c2cccc([N+](=O)[O-])c2)nc2ccc3ccccc3c12	u	n	2.69µM	u	n	n
N=C(N)c1ccc(-c2ccc(-c3ccc(C(=N)N)cc3)o2)cc1	x	x	x	x	x	n[9.22 µM]
CC(Sc1nc(=O)cc(N)n1CCc1ccccc1)C(=O)Nc1ccccc1C#N (centres undefined)	x	x	n	x	x	n
Cc1cc(C)c(Cn2c3ccccc3c3cnn(CC(=O)N4CCCCCC4)c(=O)c32)c(C)c1	x	x	n	x	x	n
O=C(O)c1cc(N/N=C/c2ccc(-c3ccccc3)cc2)ccc1Cl	0.089µM	0.46µM	0.76µM	0.1µM	u	x
Cc1cccc(NC(=O)N2CCN(Cc3ccccc3)CC2)c1	n	n	16.9µM	n	u	n
CCC(C)C(=O)Nc1nc(C)c(-c2csc(Nc3ccc(Cl)cc3)n2)s1 (centres undefined)	n	n	n	n	8.2µM	n
Cc1ccccc1C(=O)Nc1c(C)nc2ccccn2c1=O	x	x	n	x	x	x
COc1cc(NC(=O)c2cc(-c3cccc(Cl)c3)on2)c(OC)cc1Cl	x	x	n	x	x	n
O=C(N/N=C/c1nn(-c2ccccc2)cc1-c1ccccc1)c1ccncc1	n	n	9.5µM	n	u	u
COc1ccc(OC)c(C(=O)c2c(C)oc3cc([N+](=O)[O-])c(O)c([N+](=O)[O-])c23)c1	n	n	21µM	n	n	x
CN(C)C(=O)c1cn(-c2ccccc2)nc1-c1cc2ccccc2oc1=O	n	n	n	n	n	n
COc1cc(OC)cc(C(=O)N2CCN(C(=O)COc3ccc(C)cc3)CC2)c1	x	x	24µM	x	x	n
CC(C)(C)Cc1nc(-c2ccc(Cl)cc2)no1	n	n	15.1µM	n	u	n
CCC(C)C(=O)N1CCc2cc(-c3csc(N)n3)ccc21 (centres undefined)	2.5µM	5.8µM	5.4µM	1.4µM	u	11µM
O=C(/C=C/c1ccco1)c1ccccc1O	n	u	11µM	n	u	x
COc1ccc(-c2cccc(NS(=O)(=O)c3cc([N+](=O)[O-])ccc3C)c2)nn1	n	n	n	n	n	x
Cc1ccc(NC(=O)c2ccccc2NS(=O)(=O)c2ccc(Cl)s2)cc1S(=O)(=O)N1CCOCC1	n	n	u	n	23.1µM	n
Nc1ccc(S(=O)C(F)(F)F)cc1 (centres undefined)	n	n	n	n	n	n
COc1ccc(OC)c(S(=O)(=O)N/N=C\c2ccc3c(c2)OCO3)c1	n	u	9.5µM	n	u	x
SMILES	NPC1 promoter act	ELG1 genotox	FLuc counter	Rab9 promoter act	ELG1 repair inh	SMN2 splice enh
O=C(COC(=O)c1cccc2c1C(=O)c1ccccc1C2=O)NC1CCCCC1	n	n	u	n	u	n
Cc1ccsc1C(=O)OCC(=O)Nc1sccc1C(N)=O	u	n	5.4µM	u	u	n
COc1cccc(NC(=O)C(=O)NCCC2CCCCN2S(=O)(=O)c2cccs2)c1 (centres undefined)	n	n	11µM	n	u	x
Cc1nc2cc(F)ccc2n1C1CCN(C(=O)c2c(F)cccc2F)CC1	n	n	n	n	u	n
CCOc1ccc(-c2nnc(-c3ccc(OC)cc3)o2)cc1	n	n	u	n	u	n
Cc1cc(NC(=O)c2ccc(-c3ccccc3F)o2)no1	3.5µM	u	15µM	4.5µM	u	13µM
Cc1nn(C)c(C)c1CNC(=O)Nc1cccc(Cl)c1	n	n	u	u	u	x
CCc1ccccc1N(C)C(=O)c1nn(C)c2c1CSc1ccccc1-2	x	x	n	x	x	x
O=C(Nc1ccccc1Oc1ccsc1C(=O)O)c1ccccc1F	n	n	n	n	n	x
CCOc1ccc(-c2cccc(NC(=O)COc3ccc(Cl)cc3)c2)nn1	n	n	13µM	n	n	x
COc1ccc(NC(=O)c2cc3c(s2)-c2c(C)cccc2OC3)cc1Cl	x	x	n	x	x	n
CS(=O)(=O)N1CCN(C(=O)c2cc(-c3cccnc3)nc3ccc(Br)cc23)CC1	n	n	n	n	u	n
CCCc1nc2sc3c(c2c(=O)[nH]1)CCCC3	n	n	u	n	n	x
Cc1sc(-n2c(C)cc(/C=N/n3cnnc3)c2C)c(C#N)c1C	n	n	u	n	u	x
Nc1nc(-c2ccccc2)c(-c2ccccc2)n1N	n	n	n	n	n	x
CN(C)S(=O)(=O)c1ccc(C(=O)NCCS(=O)(=O)N2CCN(c3ccc(F)cc3)CC2)cc1	n	n	n	n	n	x
NC(=O)N/N=C/c1cn(-c2ccccc2)nc1-c1cccs1	u	u	2.1µM	u	u	18µM
Cc1ccc(-n2ncc3c(NC4CCCCCC4)ncnc32)cc1	x	x	0.95µM	x	x	x
CC(C)c1ccc(-c2nnn(CCC(=O)O)n2)cc1	n	n	9.53µM	n	n	n
CCc1ccc(C(=O)c2cn(CC(=O)Nc3ccc4c(c3)OCO4)c3ccc(OC)cc3c2=O)cc1	x	x	n	x	x	n
O=C(Nc1ccc2nc(-c3ccccn3)[nH]c2c1)C1CCCCC1	u	20.6µM	5.36µM	u	u	11.2µM
CN(C)/C=C(\C#N)C(=O)N/N=C/c1ccccc1	n	n	u	2.2µM	u	u
COC(=O)c1ccc(C(=O)Nc2ccc3nc(-c4cccnc4)[nH]c3c2)cc1	n	n	n	n	n	n
Cc1ccc(C(=O)Nc2ccccc2Cl)cc1	3.16µM	u	6.75µM	1.58µM	u	x
O=C(COC(=O)C(O)c1ccccc1)c1ccc2c(c1)OCCO2 (centres undefined)	n	n	1.5µM	n	u	n
SMILES	NPC1 promoter act	ELG1 genotox	FLuc counter	Rab9 promoter act	ELG1 repair inh	SMN2 splice enh
CCOC(=O)c1cc2c(=O)n3ccccc3nc2n(Cc2ccco2)c1=NC(=O)c1c(F)cccc1Cl	x	x	n	x	x	n
CCOc1ccc(NC(=O)CSc2nnc(-c3ccc(C)cc3)c(-c3ccc(C)cc3)n2)cc1	x	x	n	x	x	x
COc1ccc(-c2csc(C3=C(O)CN(CCCN4CCCC4=O)C3=N)n2)cc1OC	n	n	8.5µM	n	n	u
C[C@@H](CO)NC(=O)c1ccc2c3n(nc2c1)-c1ccccc1CO3	0.45µM	u	0.6µM	u	u	x
Cc1nc(SCC(=O)N(C)C2(C#N)CCCCC2)c2ccccc2n1	n	n	24µM	n	u	x
Cc1cccc(C)c1NC(=O)CSc1ncnc2[nH]ncc12	x	n	x	x	u	x
CCOc1cc(/C=C2/SC(=S)N(CC(=O)O)C2=O)ccc1OC(=O)c1cccs1	n	n	17µM	n	n	x
O=C(C#Cc1ccccc1)Nc1ccc(F)cc1	n	n	12µM	n	u	x
